High-throughput results deposited in PubChem BioAssay by National Center for Advancing Translational Sciences (NCATS).
SNCA expr inh: inhibitors of alpha-synuclein (SNCA) gene expression. HEK-293 SNCA-luciferase knock-in, luminescence, 24 h. Potency, µM (highest dose often 57.2 µM), inactives show at the highest dose activity change, negative = inhibition, hits mostly inhibitors. 140,000 tested, 0.17% active;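 also: potency is read from the fitted curve at half-maximal effect; plate controls were DMSO cells for no effect and cell-free wells for full effect; nearly all actives have a fitted effect of over 45% in size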
IP6K1 inhibitor: inhibitors of human IP6K1 | activity change, % (series mostly up to about 58 µM) | IP6K1 kinase, ADP-Glo luminescence, 2 h; stronger effect = lower value | Q92551 | 140,000 tested, 0.81% active; in the data active = activity change below about -25%; also: % is scaled to controls: 0 for no effect and ±100 for the full control effect
Target sequence (Q92551 whole entry, looked up): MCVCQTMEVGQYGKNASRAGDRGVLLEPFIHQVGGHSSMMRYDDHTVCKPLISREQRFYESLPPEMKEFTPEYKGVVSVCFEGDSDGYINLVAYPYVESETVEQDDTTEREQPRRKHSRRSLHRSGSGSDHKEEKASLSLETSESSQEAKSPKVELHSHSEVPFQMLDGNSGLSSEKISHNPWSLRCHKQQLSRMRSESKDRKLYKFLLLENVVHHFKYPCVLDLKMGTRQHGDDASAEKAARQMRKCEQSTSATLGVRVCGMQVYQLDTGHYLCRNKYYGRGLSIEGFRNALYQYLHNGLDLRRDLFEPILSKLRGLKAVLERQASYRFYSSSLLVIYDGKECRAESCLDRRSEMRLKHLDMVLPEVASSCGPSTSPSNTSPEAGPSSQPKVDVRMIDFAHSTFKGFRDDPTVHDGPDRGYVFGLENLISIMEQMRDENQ
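ADP-Glo luminescence measures ADP made by human IP6K1 during a 2 h RT reaction with ATP/IP6 (mix at 1.3 mM/130 uM); top library doses 57.5 and 19.1 uM final.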
KDM5B inhibitor: blocks human KDM5B histone demethylase activity; Q9UGL1; KDM5B demethylase, FDH-coupled NADH fluorescence (FDH is formaldehyde dehydrogenase); Potency, µM (titrated, usually from 57.7 µM), hits mostly inhibitors; 220,000 tested, 2.6% active; AID 1347165; also: potency is read from the fitted curve at half-maximal effect; 0% is about no effect; nearly all actives have a fitted effect of over 70% in size
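Here, H3K4me3 peptide (12.5 µM in substrate mix) is demethylated by KDM5BΔAP, 200 nM final, after 10 min compound exposure. Formaldehyde product is coupled through FDH (0.25 U/mL in mix) to NADH fluorescence; 30-min ΔRFU feeds dose-response curves.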
SNCA viab count: counter-screen for SNCA expression inhibitors: cell viability. HEK-293-SNCA-luc viability, GF-AFC fluorescence, 24 h. Potency, µM (doses to about 57.1 µM), for inactives: at the top dose activity change, negative = cytotoxicity, usual class: cytotoxic. 150,000 tested, 0.12% active. AID 1671193;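 also: potency is read from the fitted curve at half-maximal effect; 0% = DMSO-treated cells and -100% = medium-only wells without cells; nearly all actives have a fitted effect of over 30% in size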
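Cytotoxicity counterscreen: after 24 h compound treatment of genome-edited SNCA-luciferase HEK-293 cells, live-cell protease substrate GF-AFC read by fluorescence after 30 min; activity scaled between DMSO (0%) and medium-only (-100%), curves Hill-fitted.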
Numbers without * were called inactive; ! = not confirmed by another sample; [ ] = remark or other dose. The list is not random: actives were taken first. Their share in the collection is about 3%. Unless noted, calls follow the shape of the dose curve; as a rule, active = well fitted curve in the direction sought with a large enough effect; inconclusive = small, poorly fitted or top-dose-only effect, or another doubt; inactive = no such curve, though single readings can be large; an effect the other way counts as inactive or inconclusive.

O=C(CSc1nc2cc3c(cc2c(=O)n1Cc1ccco1)OCO3)Nc1ccc(F)cc1 was read as KDM5B inhibitor inactive.
COc1ccc(-c2cc3c(cn2)CN(Cc2cccnc2)CCN3)cc1F was read as SNCA expr inh -0.7%[87.6 µM], IP6K1 inhibitor -14.8, KDM5B inhibitor 35.5µM* and SNCA viab count -4.8%[87.6 µM].
`O=C(NCc1ccccn1)C1CCN(c2nccc(-c3cccnc3)n2)CC1` gave SNCA expr inh 50.5%, IP6K1 inhibitor 7.9, KDM5B inhibitor inconclusive and SNCA viab count -0.9%.
CCn1ccnc1CNc1ccc(-c2nc(-c3ccccc3C)no2)cn1 was read as SNCA expr inh 14.5%, IP6K1 inhibitor 9.1, KDM5B inhibitor 28.2µM* and SNCA viab count 7.7%.
COc1ccc(-c2ccnc(N[C@H]3CO[C@H]4[C@@H]3OC[C@@H]4NS(=O)(=O)c3cccs3)n2)cc1 was read as SNCA expr inh -6.7%, IP6K1 inhibitor -7.0, KDM5B inhibitor 14.1µM* and SNCA viab count -1.0%.
`Cn1cnc2c1c(=O)n(CC(=O)NCc1ccc(F)cc1)c(=O)n2C` gave KDM5B inhibitor inactive.
Screening CCOC(=O)[C@@H]1CN(C(=O)c2cc3ccccc3s2)[C@H]2c3cccc(F)c3O[C@@H]12 returned IP6K1 inhibitor 6.1.
For O=C(CCC1CCCN(S(=O)(=O)c2ccccc2)C1)N1CCN(c2ccccn2)CC1 (stereo not drawn) the results were SNCA expr inh -26.8%, IP6K1 inhibitor 3.1, KDM5B inhibitor 22.4µM* and SNCA viab count -0.3%.
`CCc1c(C)cc(C(=O)N[C@@H]2[C@@H](Cc3ccccc3)[C@H]3OCC[C@@H]23)c(=O)n1C` gave SNCA expr inh 6.3%, IP6K1 inhibitor 10.6, KDM5B inhibitor 28.2µM* and SNCA viab count -4.0%.
Screening Cc1nccn1-c1ccc(NC(=O)C2CCCN(c3ncccc3C#N)C2)cc1 (stereo not drawn) returned SNCA expr inh 1.4%, IP6K1 inhibitor -7.9, KDM5B inhibitor 28.2µM* and SNCA viab count -29.9%.
For CCC(c1cccs1)N1C(=O)[C@H]2CN(S(=O)(=O)c3ccccc3)C[C@H]2C1=O (stereo partly drawn) the results were SNCA expr inh -19.1%, IP6K1 inhibitor 4.5, KDM5B inhibitor inactive and SNCA viab count 3.7%.
Screening CCc1ncc2c(N3CC4CCC(C3)N4CC(F)(F)F)nc3ccccc3n12 returned SNCA expr inh -0.2%, IP6K1 inhibitor 33.5, KDM5B inhibitor 70.8µM* and SNCA viab count 4.7%.
COCCNc1ncc(-c2ccc(OC)c(OC)c2)c2c1OCC2 was read as SNCA expr inh 5.1%[87.6 µM], IP6K1 inhibitor -2.4, KDM5B inhibitor 35.5µM* and SNCA viab count 2.7%[87.6 µM].
`COc1ccc(NC(=O)c2cc3c(N(C)Cc4ccccc4)nc(C)cn3n2)cc1OC` gave SNCA expr inh 1.7%, IP6K1 inhibitor 0.0, KDM5B inhibitor 31.6µM* and SNCA viab count inconclusive.
Screening Cc1cn2nc(-c3nc(C4CCCN(C(=O)c5ccccc5F)C4)no3)cc2c(=O)[nH]1 (stereo not drawn) returned SNCA expr inh 27.8%, IP6K1 inhibitor 12.3, KDM5B inhibitor 28.2µM* and SNCA viab count 4.1%.
Screening CC(C)COc1ccc(CN)cc1 returned KDM5B inhibitor inactive.
`Cc1cccc(CN2CCN(Cc3nc(-c4cccs4)oc3C)CC2CCO)n1` (stereo not drawn) gave SNCA expr inh 24.5%, IP6K1 inhibitor 2.9, KDM5B inhibitor 25.1µM* and SNCA viab count -2.5%.
Screening COc1ccc2[nH]c3c(c2c1)CCNC31CCN(C2CCCC2)CC1 returned SNCA expr inh inconclusive, IP6K1 inhibitor 13.7, KDM5B inhibitor 22.4µM* and SNCA viab count 2.3%[12.5 µM].
For Cc1c(-c2ccccc2F)[nH]c2ccc(CNC(=O)Cn3ccc(=O)[nH]c3=O)cc12 the results were SNCA expr inh 49.9%, IP6K1 inhibitor -2.6, KDM5B inhibitor 31.6µM* and SNCA viab count -9.9%.
`OCC(CO)(CO)NCC(O)CNC(CO)(CO)CO` gave KDM5B inhibitor inactive.
`COc1ccc(CCNC(=O)Cc2c(C)c3ccc(OC(C)=O)c(OC(C)=O)c3oc2=O)cc1` gave KDM5B inhibitor inactive.
`Cc1ccc(-n2c(=O)c3ccccc3n3c(SCC(=O)Nc4ccccc4)nnc23)cc1` gave KDM5B inhibitor inactive.
`COc1ccc(OC)c([S+](=O)([O-])c2nnn3c2nc(NCCCOC(C)C)c2ccccc23)c1` gave SNCA expr inh 15.1%, IP6K1 inhibitor -0.6, KDM5B inhibitor 89.1µM* and SNCA viab count -3.0%.
For COc1ccc(CNC(=O)c2cc(-c3ccc(F)cc3)cc3ncn(C)c23)cc1OC the results were SNCA expr inh 76.9%[87.6 µM], IP6K1 inhibitor -10.2, KDM5B inhibitor inactive and SNCA viab count 6.8%[87.6 µM].
Screening CN(C)CCCN(CC1CCOC(C)(C)C1)C(=O)c1ccco1 (stereo not drawn) returned KDM5B inhibitor inactive.
`Cn1nc(C(=O)N2CCc3nc4cc[nH]n4c(=O)c3C2)c2ccccc21` gave SNCA expr inh 47.7%, IP6K1 inhibitor 5.7, KDM5B inhibitor 31.6µM* and SNCA viab count 3.8%.
For Nc1nn(Cc2ccc(F)cc2)cc1Br the results were KDM5B inhibitor inactive.
Cc1ccc(CN2CC3ON=C(C(=O)O)C3C2)cc1 (stereo not drawn) was read as SNCA expr inh inconclusive, IP6K1 inhibitor 4.4, KDM5B inhibitor inconclusive and SNCA viab count 5.3%[87.6 µM].
`Cc1cn2nc(C(=O)N3CCN(c4cccc(Cl)c4)CC3)cc2c(N2CCCC2)n1` gave SNCA expr inh -17.4%, IP6K1 inhibitor 6.0, KDM5B inhibitor 35.5µM* and SNCA viab count -6.1%.
`CN1CCOc2c(C(=O)NCc3cccnc3)cc(-c3ccccc3)cc21` gave SNCA expr inh -18.3%[87.6 µM], IP6K1 inhibitor -14.0, KDM5B inhibitor 28.2µM* and SNCA viab count -25.7%[87.6 µM].
`CC(C)c1ccc(N2C(=O)[C@@H]3C[C@@H](NC(=O)C4CCN(c5nccc(C(F)(F)F)n5)CC4)CCN3C2=O)cc1` gave SNCA expr inh -1.0%, IP6K1 inhibitor 8.0, KDM5B inhibitor 28.2µM* and SNCA viab count -12.1%.
For CN1CCC(NC(=O)Cc2c[nH]c3ncc(-c4ccccc4)cc23)CC1 the results were SNCA expr inh -2.3%[87.6 µM], IP6K1 inhibitor -22.3, KDM5B inhibitor 35.5µM* and SNCA viab count 10.7%[87.6 µM].
Screening COc1ccc(F)cc1-c1ccc(CN2CCC(NC(=O)CN(C)C)C2)cc1 (stereo not drawn) returned IP6K1 inhibitor 4.4.
For C=CCOc1c(OC)ccc2c1CN(C1CCCC1)C(=O)CCN2C[C@@H](O)COCc1ccccc1 the results were IP6K1 inhibitor -11.6.
COc1ccc(-c2cn3c(n2)sc2cc(C(=O)NCc4cccs4)ccc23)cc1 was read as SNCA expr inh 133.0%, IP6K1 inhibitor -3.3, KDM5B inhibitor inconclusive and SNCA viab count -7.1%.
`CC(C)N1CCN(C(=O)c2cc3c(=O)[nH]c(-c4ccccc4)cn3n2)CC1` gave SNCA expr inh 16.3%, IP6K1 inhibitor -13.6, KDM5B inhibitor 25.1µM* and SNCA viab count -14.2%.
